# This is one part of a sample in which the strongest signals are shown more often than they occur.
# Assays:
# Test in all cases: glycan array binding signal (z-score within array); higher = stronger binding
# Settings in all cases: glycan notation: IUPAC condensed, linker removed
# [1] = target: Neu5Ac(a2-3)Gal(b1-4)GlcNAc(b1-3)Gal(b1-4)GlcNAc(b1-3)GalNAc
# Summary of the method: (§1)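 Glycan array data came from 3228 arrays in the Consortium for Functional Glycomics database, and only arrays with an available protein sequence were kept. Glycan names were put into IUPAC-condensed notation, and columns mapping to the same glycan were averaged. The binding signal is a within-array Z-score, averaged across arrays of one protein sequence run at different concentrations or buffers and across linkers. A negative Z-score can be read as non-binding.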
# [2] = target: Neu5Ac(a2-3)Gal(b1-4)GlcNAc(b1-3)Gal(b1-4)GlcNAc(b1-6)[Gal(b1-3)]GalNAc
# Summary of the method: as §1
# [3] = target: Neu5Ac(a2-3)Gal(b1-4)GlcNAc(b1-6)[Gal(b1-3)]GalNAc
# Summary of the method: as §1
# [4] = target: Neu5Ac(a2-3)Gal(b1-4)[Fuc(a1-3)]GlcNAc(b1-3)Gal
# Summary of the method: as §1
# [5] = target: Neu5Ac(a2-3)[GalNAc(b1-4)]Gal(b1-4)GlcNAc(b1-3)GalNAc
# Summary of the method: as §1
# [6] = target: Neu5Ac(a2-6)Gal(b1-4)GlcNAc
# Summary of the method: as §1
# [7] = target: Neu5Ac(a2-6)Gal(b1-4)GlcNAc(b1-2)Man
# Summary of the method: as §1
# [8] = target: Neu5Ac(a2-6)Gal(b1-4)GlcNAc(b1-2)Man(a1-3)[Man(a1-6)]Man(b1-4)GlcNAc(b1-4)GlcNAc
# Summary of the method: as §1
# [9] = target: Neu5Ac(a2-6)Gal(b1-4)GlcNAc(b1-2)[Neu5Ac(a2-6)Gal(b1-4)GlcNAc(b1-6)]Man(a1-6)[Neu5Ac(a2-6)Gal(b1-4)GlcNAc(b1-2)Man(a1-3)][GlcNAc(b1-4)]Man(b1-4)GlcNAc(b1-4)GlcNAc
# Summary of the method: as §1
# [10] = target: Neu5Ac(a2-6)Gal(b1-4)GlcNAc(b1-6)[Gal(b1-3)GlcNAc(b1-3)]Gal(b1-4)Glc
# Summary of the method: as §1
# [11] = target: Neu5Ac(a2-6)Gal(b1-4)GlcNAc6S
# Summary of the method: as §1
# [12] = target: Neu5Ac(a2-6)GalNAc
# Summary of the method: as §1
# [13] = target: Neu5Ac(a2-8)Neu5Ac(a2-3)Gal(b1-4)Glc
# Summary of the method: as §1
# [14] = target: Neu5Ac(a2-8)Neu5Ac(a2-8)Neu5Ac(a2-3)[Gal(b1-3)GalNAc(b1-4)]Gal(b1-4)Glc
# Summary of the method: as §1
# [15] = target: Neu5Ac(a2-8)Neu5Gc(a2-3)Gal(b1-4)GlcNAc
# Summary of the method: as §1
# [16] = target: Fuc(a1-2)Gal(b1-3)GalNAc(b1-4)[Neu5Ac(a2-3)]Gal(b1-4)Glc
# Summary of the method: as §1
# [17] = target: Fuc(a1-2)Gal6S(b1-3)GlcNAc6S
# Summary of the method: as §1
# [18] = target: Fuc(a1-2)[Gal(a1-3)]Gal(b1-4)[Fuc(a1-3)]Glc
# Summary of the method: as §1
# [19] = target: Fuc(a1-2)[GalNAc(a1-3)]Gal(b1-3)GlcNAc(b1-6)GalNAc
# Summary of the method: as §1
# [20] = target: Fuc(a1-2)[GalNAc(a1-3)]Gal(b1-4)GlcNAc(b1-3)Gal(b1-4)GlcNAc(b1-3)Gal(b1-4)GlcNAc
# Summary of the method: as §1
# [21] = target: Fuc(a1-2)[GalNAc(b1-3)]Gal
# Summary of the method: as §1
# [22] = target: Fuc(a1-3)[Gal3S(b1-4)]Glc
# Summary of the method: as §1
# [23] = target: Fuc(b1-3)GlcNAc
# Summary of the method: as §1
# [24] = target: Gal(a1-3)Gal(b1-4)Glc
# Summary of the method: as §1
# [25] = target: Gal(a1-3)[Gal(a1-4)]Gal(b1-4)GlcNAc
# Summary of the method: as §1
# [26] = target: Gal(a1-4)Gal(b1-4)GlcNAc(b1-2)Man(a1-3)[Gal(a1-4)Gal(b1-4)GlcNAc(b1-2)Man(a1-6)]Man(b1-4)GlcNAc(b1-4)GlcNAc
# Summary of the method: as §1
# [27] = target: Gal(b1-3)GalNAc
# Summary of the method: as §1
# [28] = target: Gal(b1-3)GalNAc(b1-3)Gal(a1-4)Gal(b1-4)Glc
# Summary of the method: as §1
# [29] = target: Gal(b1-3)GlcNAc(b1-3)Gal(b1-4)GlcNAc(b1-2)Man(a1-3)[Gal(b1-3)GlcNAc(b1-3)Gal(b1-4)GlcNAc(b1-2)Man(a1-6)]Man(b1-4)GlcNAc(b1-4)GlcNAc
# Summary of the method: as §1
# [30] = target: Gal(b1-4)GlcNAc(b1-3)Gal(b1-4)GlcNAc(b1-3)GalNAc
# Summary of the method: as §1
# [31] = target: Gal(b1-4)GlcNAc(b1-3)GalNAc
# Summary of the method: as §1
# [32] = target: Gal3S6S(b1-4)GlcNAc
# Summary of the method: as §1
# [33] = target: GalNAc(a1-3)Gal
# Summary of the method: as §1
# [34] = target: GalNAc(b1-3)Gal
# Summary of the method: as §1
# [35] = target: GalNAc(b1-3)Gal(a1-4)Gal(b1-4)GlcNAc
# Summary of the method: as §1
# [36] = target: GalNAc(b1-3)Gal(a1-4)Gal(b1-4)GlcNAc(b1-3)Gal(b1-4)Glc
# Summary of the method: as §1
# [37] = target: GalNAc(b1-3)Gal(a1-6)Gal(b1-4)Glc
# Summary of the method: as §1
# [38] = target: GalNAc(b1-4)GlcNAc
# Summary of the method: as §1
# [39] = target: GalNAc(b1-4)GlcNAc(b1-2)Man
# Summary of the method: as §1
# [40] = target: GalNAc(b1-4)GlcNAc(b1-2)Man(a1-3)[GalNAc(b1-4)GlcNAc(b1-2)Man(a1-6)]Man(b1-4)GlcNAc(b1-4)GlcNAc
# Summary of the method: as §1
# [41] = target: GalNAc(b1-4)GlcNAc(b1-3)GalNAc(b1-4)GlcNAc
# Summary of the method: as §1
# [42] = target: GalNAc(b1-4)GlcNAc6S
# Summary of the method: as §1
# [43] = target: Glc(a1-4)Glc(a1-4)Glc(a1-4)Glc
# Summary of the method: as §1
# [44] = target: GlcNAc(b1-2)Man(a1-3)[GlcNAc(b1-2)Man(a1-6)]Man(b1-4)GlcNAc(b1-4)[Fuc(a1-6)]GlcNAc
# Summary of the method: as §1
# [45] = target: GlcNAc(b1-2)Man(a1-3)[GlcNAc(b1-4)][GlcNAc(b1-2)Man(a1-6)]Man(b1-4)GlcNAc(b1-4)GlcNAc
# Summary of the method: as §1
# [46] = target: GlcNAc(b1-2)[GlcNAc(b1-4)]Man(a1-3)[GlcNAc(b1-4)][GlcNAc(b1-2)[GlcNAc(b1-6)]Man(a1-6)]Man(b1-4)GlcNAc(b1-4)[Fuc(a1-6)]GlcNAc
# Summary of the method: as §1
# [47] = target: GlcNAc(b1-4)Gal(b1-4)GlcNAc
# Summary of the method: as §1
# [48] = target: Man(a1-2)Man(a1-3)[Man(a1-2)Man(a1-6)]Man
# Summary of the method: as §1
# [49] = target: Man(a1-2)Man(a1-6)[Man(a1-3)]Man(a1-6)[Man(a1-2)Man(a1-2)Man(a1-3)]Man
# Summary of the method: as §1
# [50] = target: Man(a1-3)[Man(a1-6)]Man(b1-4)GlcNAc(b1-4)GlcNAc
# Summary of the method: as §1
# [51] = target: Man(a1-3)[Man(a1-6)]Man(b1-4)GlcNAc(b1-4)[Fuc(a1-6)]GlcNAc
# Summary of the method: as §1
# [52] = target: Neu5Ac(a2-3)Gal(b1-3)GalNAc(b1-4)[Neu5Ac(a2-3)]Gal(b1-4)Glc
# Summary of the method: as §1
# [53] = target: Neu5Ac(a2-3)Gal(b1-3)GlcNAc(b1-6)GalNAc
# Summary of the method: as §1
# [54] = target: Neu5Ac(a2-3)Gal(b1-3)[Neu5Ac(a2-6)]GalNAc
# Summary of the method: as §1
# [55] = target: Neu5Ac(a2-3)Gal(b1-3)[Neu5Ac(a2-6)]GlcNAc(b1-3)[Fuc(a1-3)[Gal(b1-4)]GlcNAc(b1-6)]Gal(b1-4)Glc
# Summary of the method: as §1
# [56] = target: Neu5Ac(a2-6)Gal(b1-4)GlcNAc(b1-3)[Neu5Ac(a2-6)Gal(b1-4)GlcNAc(b1-6)]GalNAc
# Summary of the method: as §1
# [57] = target: Neu5Ac(a2-6)Gal(b1-4)GlcNAc(b1-6)GalNAc
# Summary of the method: as §1
# [58] = target: Neu5Ac(a2-8)Neu5Ac(a2-8)Neu5Ac(a2-8)Neu5Ac(a2-3)[GalNAc(b1-4)]Gal(b1-4)Glc
# Summary of the method: as §1
# [59] = target: Neu5Gc(a2-3)Gal(b1-3)[Fuc(a1-4)]GlcNAc
# Summary of the method: as §1
binder,measurement,setting,value
CM2 (Cordyceps militaris) (protein) MEIAEQNVGKSCAIVNLIPPKEGSNIWTAKQVTIARNLPPNRGTGRHQIDWSFGPVKVTGYVDTTNWEIGVTVSIMGIDLGTVYGNLRDGVVLNVDLFLAKGQVRFYLKNGNEVWVHLSVEIRFDGKFEGDYKIITV,glycan array binding signal (z-score),[1],3.11
same,glycan array binding signal (z-score),[2],-1.25
same,glycan array binding signal (z-score),[3],-0.406
same,glycan array binding signal (z-score),[4],0.036
same,glycan array binding signal (z-score),[5],0.919
same,glycan array binding signal (z-score),[6],-0.125
same,glycan array binding signal (z-score),[7],2.54
same,glycan array binding signal (z-score),[8],-0.907
same,glycan array binding signal (z-score),[9],-0.924
same,glycan array binding signal (z-score),[10],-1.25
same,glycan array binding signal (z-score),[11],-1.69
same,glycan array binding signal (z-score),[12],0.447
same,glycan array binding signal (z-score),[13],-0.496
same,glycan array binding signal (z-score),[14],-0.622
same,glycan array binding signal (z-score),[15],-1.52
"CSA (Cytisus scoparius), P29257 (protein) SEELSFSFTKFKTDQKNLILQRDALITPTGKLQLTTVENGKPAAYSLGRALYSTPIHIWDKSTGDEASFATFFSFVISDAPNPSTAATDGLAFFLAPADTQPQSAGGYLGLFEKDSSYNSSNQIVAVEFDTYYNSAWDPQTNPHIGIDVNTIKSKKVSSWGFKNGNVATVLITYQPSSKSLVASLVYPSGQTSDKTSYIISANVDLKATVPEWVRIGFSATTGQTDNYIETHDILSWSFKSKLPATKN",glycan array binding signal (z-score),[16],-0.177
same,glycan array binding signal (z-score),[17],-0.196
same,glycan array binding signal (z-score),[18],-0.201
same,glycan array binding signal (z-score),[19],-0.214
same,glycan array binding signal (z-score),[20],-0.012
same,glycan array binding signal (z-score),[21],4.5
same,glycan array binding signal (z-score),[22],-0.165
same,glycan array binding signal (z-score),[23],-0.186
same,glycan array binding signal (z-score),[24],-0.157
same,glycan array binding signal (z-score),[25],-0.124
same,glycan array binding signal (z-score),[26],-0.162
same,glycan array binding signal (z-score),[27],-0.159
same,glycan array binding signal (z-score),[28],0.019
same,glycan array binding signal (z-score),[29],-0.157
same,glycan array binding signal (z-score),[30],0.306
same,glycan array binding signal (z-score),[31],-0.162
same,glycan array binding signal (z-score),[32],-0.186
same,glycan array binding signal (z-score),[33],3.51
same,glycan array binding signal (z-score),[34],2.98
same,glycan array binding signal (z-score),[35],3.35
same,glycan array binding signal (z-score),[36],2.76
same,glycan array binding signal (z-score),[37],4.13
same,glycan array binding signal (z-score),[38],6.99
same,glycan array binding signal (z-score),[39],8.12
same,glycan array binding signal (z-score),[40],3.25
same,glycan array binding signal (z-score),[41],12.4
same,glycan array binding signal (z-score),[42],9.73
same,glycan array binding signal (z-score),[43],-0.19
same,glycan array binding signal (z-score),[44],-0.139
same,glycan array binding signal (z-score),[45],-0.238
same,glycan array binding signal (z-score),[46],-0.166
same,glycan array binding signal (z-score),[47],-0.213
same,glycan array binding signal (z-score),[48],-0.234
same,glycan array binding signal (z-score),[49],-0.179
same,glycan array binding signal (z-score),[50],-0.142
same,glycan array binding signal (z-score),[51],-0.225
same,glycan array binding signal (z-score),[52],-0.247
same,glycan array binding signal (z-score),[53],-0.235
same,glycan array binding signal (z-score),[54],-0.159
same,glycan array binding signal (z-score),[55],-0.146
same,glycan array binding signal (z-score),[1],-0.216
same,glycan array binding signal (z-score),[56],-0.172
same,glycan array binding signal (z-score),[57],-0.202
same,glycan array binding signal (z-score),[58],-0.149
same,glycan array binding signal (z-score),[59],-0.202

# Reference: the supplement of paper PMC8728848
